Measured values: the supplement of paper PMC6555819

Experiments:
Experiment in all cases: PBM binding z-score (relative to random genomic background probes); higher = stronger binding; sequences stand for … in GC…GCGATTGACAGCGTAGAATGAAGG
[1] = test system: RARb homodimer (NR concentration 270 nM)
Procedure, shortened: (§1)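 The probes on custom Agilent 4×180K protein-binding microarrays were double-stranded, with 34-nt variable regions bearing direct-repeat seeds, single-nucleotide variants, half-site ablations and random human genomic background sequences. Incubation lasted 1 h with ligand-free nuclear receptor dimers in PBS pH 7.4, 2% milk, 0.02% Triton X-100, 1 mM DTT, 0.2 mg/mL BSA and 0.4 mg/ml salmon testes DNA. Antibodies against each partner (one per run) detected bound dimers, and fluorescence scans were regression-normalized. Binding z-scores take the random background probes as reference.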

[2] = test system: RARg:RXRa (NR concentration 270 nM, RXRa partner concentration 90 nM)
Procedure, shortened: as §1

[3] = test system: RARg homodimer (NR concentration 270 nM)
Procedure, shortened: as §1

[4] = test system: RXRa DBDmut IVT, anti-RXR (DBD mutation: RXRa K156A/R161A, NR concentration 90 nM)
Procedure, shortened: as §1

[5] = test system: RXRa homodimer (NR concentration 180 nM)
Procedure, shortened: as §1

[6] = test system: THRa:RXRa (NR concentration 90 nM, RXRa partner concentration 90 nM)
Procedure, shortened: as §1

[7] = test system: THRa homodimer (NR concentration 90 nM)
Procedure, shortened: as §1

[8] = test system: VDR:RXRa (NR concentration 270 nM, RXRa partner concentration 90 nM)
Procedure, shortened: as §1

[9] = test system: VDR homodimer (NR concentration 270 nM)
Procedure, shortened: as §1

| Sequence | PBM binding z-score [1] | PBM binding z-score [2] | PBM binding z-score [3] | PBM binding z-score [4] | PBM binding z-score [5] | PBM binding z-score [6] | PBM binding z-score [7] | PBM binding z-score [8] | PBM binding z-score [9] |
| --- | --- | --- | --- | --- | --- | --- | --- | --- | --- |
| TCATATAGGTAAATGCTAGCTGAAAGTCCGATCT | -0.406 | 0.14 | 0.178 | 1.68 | 0.565 | -0.388 | -0.402 | 0.702 | 0.142 |
| ATATGTAGGTTAAGGGTCAATCAGGTTGGTTCGC | 3.94 | 4.94 | 3.82 | 1.7 | 5.96 | 3.45 | 1.54 | 5.61 | 3.33 |
| TCTTATAGATCAAGCAGGTTAAGAAAGCCTGAGT | 0.27 | 0.242 | 0.136 | 1.03 | 0.704 | 0.558 | -0.379 | 0.894 | 0.389 |
| ATATGTAGGTTAGCTGGGGGCATTCAGACTAGGC | 2.15 | 2.32 | 2.43 | 1.71 | 1.67 | 4.62 | 1.84 | 4.08 | 2.94 |
| ATCTCTAGGAAAAAGTTCAGTGAATCCCGAGGAT | 1.74 | 1.01 | 1.4 | 0.393 | 0.399 | 0.0597 | -0.127 | 0.44 | 1.42 |
| TAGCCTAGGTCATGCGCGCCAGTATAGTGTCGGC | 3.06 | 4.02 | 4.19 | 0.635 | 3.16 | 3.17 | 1.27 | 2.05 | 0.448 |
| CCTACCGGGCCATTCAGAGGTCATTGATCATATG | 4.14 | 4.98 | 3.36 | 0.918 | 3.86 | 3.65 | 1.73 | 4.24 | 4.05 |
| GGAACGAGGGTATTCGAGTTGATAGCATGGCGAT | -0.529 | -0.0783 | 0.118 | 0.869 | 0.0441 | 1.82 | -1.03 | 1.18 | 0.63 |
| AGAATGAGGTTATACGTAGATCAGAGAAGAAAGT | 0.491 | 1.83 | 1.42 | 1.87 | 2.05 | 2.25 | 0.546 | 1.29 | 0.887 |
| ATCTCTAGGTAACCAAGTTCAGTTAATGCCGAAC | 1.74 | 1.09 | 1.12 | 1.33 | 0.444 | 1.97 | 1.43 | 4.33 | 3.19 |
| CCTAGCAGGCCAGGGTCACGCAAGCATTTCGCTT | 3.51 | 4.73 | 3.74 | 0.0811 | 5.81 | 3.6 | 1.62 | 3.95 | 1.53 |
| CCCACTGGGGCAAGGTTACCATAACGCACAGCCA | 1.4 | 1.18 | 1.2 | -1.3 | 1.09 | 1.23 | 0.178 | 0.132 | -0.227 |
| CGTCCAAGGTCACAGGTCAGTGAAGAGATGACGG | 5.03 | 6.75 | 7.51 | 3.42 | 7.67 | 4.36 | 3.28 | 4.91 | 2.75 |
| CCTAGTAGTTGACCATAAGGGCAACCGAAGCTCG | 2.08 | 1.13 | 0.854 | -0.02 | 0.613 | 1.81 | 1.16 | 0.633 | 0.728 |
| CGAACTAGGTCAAAGACAGTGAATCTCCGCACGC | 2.53 | 3.63 | 3.88 | 1.57 | 2.67 | 2.39 | 0.814 | 1.36 | 0.508 |
| ACTTACGTGTCAACGAGGTTATAGCACGCGTATA | 1.17 | 1.44 | 1.18 | 0.532 | 1.38 | 1.99 | 0.476 | 5.46 | 0.875 |
| CCGGACAGGTGAGAAGGTAACTCAGCCTCGATTA | 0.613 | 0.4 | 0.787 | -0.0237 | 0.117 | 0.16 | 0.35 | -0.403 | -0.222 |
| CCGACTGGGCCAAAGGTTACCATACTCAGTACGA | 2.31 | 2.84 | 1.45 | 0.18 | 3.2 | 1.56 | 0.0942 | 1.21 | -0.0479 |
| TAGCCTGGGTCAGATCGGGCCAGTATACGCTATA | 1.61 | 2.42 | 2.86 | -1.34 | 1.46 | 4.11 | -0.483 | 0.452 | -1.02 |
| GCTAGCAGGCCATTGGGGTCACTCAATGACGGGC | 3.44 | 3.98 | 3.1 | 0.8 | 4.7 | 3.84 | 2.39 | 6.04 | 4.55 |
| TAGCCTAGTTCAGATCGGGCCAGTATACGCTATA | -0.206 | -0.0236 | 0.216 | 0.421 | -0.081 | 2.53 | -0.553 | -0.0916 | 0.117 |
| CCTGCTAGGTCATGGTCATCTAATCTACAGTATG | 3.47 | 4 | 4.75 | 1.78 | 2.78 | 3.08 | 1.52 | 1.89 | 0.674 |
| CTCGAAAGGTCGGTTGAGGTGTGTATACGGATAA | 1.73 | 2.34 | 2.27 | 0.858 | 1.74 | 3.69 | -0.0744 | 1.03 | 0.415 |
| GCATATAGGTAATACAAGGCGAAAGTCCGATTGT | -0.287 | 0.107 | 0.326 | 0.52 | 0.182 | 2.28 | -0.176 | -0.126 | -0.0927 |
| AGAATGCGGTTAAGATCAGGGAAACAGAATACAT | -0.126 | 0.0483 | 0.299 | -0.536 | -0.0604 | 0.164 | -0.363 | -0.269 | -0.162 |
| TGAATGAGGTTAAAGATCAGGGATCGTGGCGTCG | 0.409 | 2.25 | 1.11 | 0.89 | 3.63 | 2.33 | 0.0472 | 1.85 | -0.0606 |
